Structures can show the parent of a compound that is named as a salt.
Legend:
Details in all cases: compound concentration in added solution (µM; 5 µl added to 20 µl cells): 10; 18 h
A431 [1] = assay: LBPA endosome anti-LBPA integrated intensity (sum per cell), Z-score; higher = more LBPA staining
Method in brief: (§1)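 HeLa MZ or A431 cells were plated at 3,500 per well in 20 µl over 5 µl of 10 µM compound solution in duplicate 384-well imaging plates and fixed in 4% PFA after 18 h. Staining used the 6C4 anti-LBPA antibody, filipin, propidium iodide and CellTracker green, with four 20× images captured per well. MetaXpress segmentation measured integrated LBPA or filipin intensity per cell, across the whole cell or inside LBPA endosomes, and AcuityXpress normalised these into Z-scores.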

HeLa MZ [2] = assay: as above
Method in brief: as §1

A431 [3] = assay: whole-cell filipin (free cholesterol) integrated intensity, Z-score; higher = more cholesterol staining
Method in brief: as §1

HeLa MZ [4] = assay: as above
Method in brief: as §1

A431 [5] = assay: filipin (cholesterol) integrated intensity within LBPA endosomes, Z-score; higher = more cholesterol in LBPA endosomes
Method in brief: as §1

HeLa MZ [6] = assay: as above
Method in brief: as §1

| SMILES | LBPA endosome anti-LBPA integrated intensity (z-score) (A431 [1]) | LBPA endosome anti-LBPA integrated intensity (z-score) (HeLa MZ [2]) | whole-cell filipin (z-score) (A431 [3]) | whole-cell filipin (z-score) (HeLa MZ [4]) | filipin (z-score) (A431 [5]) | filipin (z-score) (HeLa MZ [6]) |
| --- | --- | --- | --- | --- | --- | --- |
| CC(N)C(O)c1ccccc1 (configuration not stated) [Phenylpropanolamine hydrochloride] | -0.541 | -1.1 | -0.689 | -0.0866 | -0.502 | -0.451 |
| CN1C(=O)CCS(=O)(=O)C1c1ccc(Cl)cc1 (configuration not stated) [Chlormezanone] | -0.579 | -0.715 | -0.534 | 0.0972 | -0.511 | -0.314 |
| C[C@]12CCC(=O)C=C1CC[C@@H]1[C@@H]2C(=O)C[C@]2(C)C(=O)CC[C@@H]12 [Adrenosterone] | 0.667 | 1.59 | 1.61 | 2.01 | 1 | 0.731 |
| CC(C)N(CCC(C(N)=O)(c1ccccc1)c1ccccn1)C(C)C (configuration not stated) [Disopyramide] | -0.423 | 0.142 | -0.822 | -0.537 | -0.461 | -0.294 |
| O=C(CCCN1CCC2(CC1)C(=O)NCN2c1ccccc1)c1ccc(F)cc1 [Spiperone] | 1.39 | 1.71 | 1.66 | 1.7 | 1.87 | 2.13 |
| CCn1cc(C(=O)O)c(=O)c2cc3c(cc21)OCO3 [Oxolinic acid] | -0.55 | -0.225 | -0.848 | -0.638 | -0.512 | -0.645 |
| COc1ccc(Cc2nccc3cc(OC)c(OC)cc23)cc1OC [Papaverine hydrochloride] | -0.662 | 0.0558 | -0.685 | -0.814 | -0.607 | -0.356 |
| CC(C)(C)NCC(O)c1cc(Cl)c(N)c(Cl)c1 (configuration not stated) [Clenbuterol hydrochloride] | 0.0925 | 0.441 | -0.358 | -0.387 | -0.383 | -0.295 |
| O[C@@H]1CCCC[C@H]1N1CCC(c2ccccc2)CC1 [L(-)-vesamicol hydrochloride] | -0.173 | 1.21 | 0.21 | 0.285 | -0.268 | -0.0101 |
| C=C1CC[C@@]2(O)[C@H]3Cc4ccc(O)c5c4[C@@]2(CCN3CC2CC2)[C@H]1O5 [Nalmefene hydrochloride] | -0.278 | 0.776 | -0.193 | -0.0735 | -0.304 | 0.0741 |
| C[C@H](N)[C@H](O)c1ccc(O)c(O)c1 [Levonordefrin] | -0.29 | -0.019 | 0.247 | 0.753 | -0.427 | -0.337 |
| CCC1=C[C@H]2CN3CCc4c([nH]c5ccccc45)[C@](C(=O)OC)(C2)[C@H]13 [Catharanthine] | 0.776 | 1.57 | 1.16 | 0.581 | 0.958 | 0.861 |
| C[C@]12CCC(=O)C=C1C=C[C@@H]1[C@@H]2CC[C@@]2(C)[C@H]1CC[C@@]2(O)CCC(=O)O [Canrenoic acid potassium salt] | -0.568 | -1.1 | -1.15 | -1.15 | -0.611 | -0.819 |
| CCC(=O)O[C@@](Cc1ccccc1)(c1ccccc1)[C@@H](C)CN(C)C [Levopropoxyphene napsylate] | -0.308 | -0.465 | 0.489 | 0.709 | 0.194 | -0.129 |
| CN1C[C@H](CNC(=O)OCc2ccccc2)C[C@@H]2c3cccc4c3c(cn4C)C[C@H]21 [Metergoline] | 3.11 | 1.47 | 1.11 | 1.28 | 4.03 | 4.18 |
| CCOC(=O)c1cncn1[C@H](C)c1ccccc1 [Etomidate] | -0.611 | -1.14 | -0.618 | -0.784 | -0.487 | -0.672 |
| C#C[C@]1(O)CC[C@H]2[C@@H]3CCC4=CC(=O)CC[C@]4(C)[C@H]3CC[C@@]21C [Ethisterone] | -0.369 | -0.214 | -0.635 | -1.08 | -0.449 | -0.685 |
| CN1CCN(C(=O)OC2c3nccnc3C(=O)N2c2ccc(Cl)cn2)CC1 (configuration not stated) [Zopiclone] | -0.313 | -0.4 | -0.601 | -0.164 | -0.406 | -0.296 |
| CCN(CC)C(C)C(=O)c1ccccc1 (configuration not stated) [Amfepramone hydrochloride] | -0.552 | 0.252 | -0.82 | -0.758 | -0.654 | -0.615 |
| C[N+]1(C)CCCC(OC(=O)C(O)(c2ccccc2)c2ccccc2)C1 (configuration not stated) [Mepenzolate bromide] | -0.582 | -0.861 | -0.409 | -0.0861 | -0.481 | -0.374 |
| COc1ccc(C(CN(C)C)C2(O)CCCCC2)cc1 (configuration not stated) [Venlafaxine] | -0.375 | 0.627 | -0.148 | -0.294 | -0.383 | -0.283 |
| CC(C)c1cccc(C(C)C)c1O [Propofol] | -0.483 | -0.0677 | -0.406 | -0.391 | -0.506 | -0.548 |
| CC[C@@H](C(N)=O)N1CCCC1=O [Levetiracetam] | -0.634 | -1.5 | -0.363 | 0.0516 | -0.585 | -0.523 |
| O=c1[nH]c2ccccc2n1C1CCN(CCCC(c2ccc(F)cc2)c2ccc(F)cc2)CC1 [Pimozide] | 0.798 | 0.814 | 0.271 | -0.393 | 0.65 | 0.34 |

| SMILES | LBPA endosome anti-LBPA integrated intensity (z-score) (A431 [1]) | LBPA endosome anti-LBPA integrated intensity (z-score) (HeLa MZ [2]) | whole-cell filipin (z-score) (A431 [3]) | whole-cell filipin (z-score) (HeLa MZ [4]) | filipin (z-score) (A431 [5]) | filipin (z-score) (HeLa MZ [6]) |
| --- | --- | --- | --- | --- | --- | --- |
| O=C(NCNC(=O)NC1C(=O)NC(=O)N1CO)NC1C(=O)NC(=O)N1CO (configuration not stated) [Imidurea] | -0.433 | 0.0233 | -0.35 | -0.63 | -0.459 | -0.511 |
| C[C@@H]1CC[C@H]2[C@@H](C)C(=O)O[C@@H]3O[C@@]4(C)CC[C@@H]1[C@]32OO4 [Artemisinin] | -0.479 | 0.63 | -0.6 | 0.161 | -0.503 | -0.315 |
| NCC1(CC(=O)O)CCCCC1 [Gabapentin] | -0.54 | -0.377 | -0.349 | -0.476 | -0.52 | -0.627 |
| CNC(=O)Oc1ccc2c(c1)[C@]1(C)CCN(C)[C@@H]1N2C [Eserine sulfate, physostigmine sulfate] | -0.59 | -0.404 | -0.783 | -0.229 | -0.479 | -0.36 |
| c1ccc2nc(N3CCNCC3)ccc2c1 [Quipazine dimaleate salt] | -0.64 | 0.00535 | -0.594 | -0.241 | -0.575 | -0.45 |
| O=P1(NCCCl)OCCCN1CCCl (configuration not stated) [Ifosfamide] | -0.43 | -0.294 | 0.0112 | -0.489 | -0.396 | -0.611 |
| C[C@]12CC[C@H]3[C@@H](CCC4=CC(=O)CC[C@@H]43)[C@@H]1CC[C@@H]2O [Nandrolone] | -0.352 | 0.296 | -0.14 | -0.437 | -0.296 | -0.508 |
| CN[C@@H]1[C@@H](O)[C@@H](O[C@@H]2[C@@H](O)[C@H](O[C@H]3O[C@H](CN)CC[C@H]3N)[C@@H](N)C[C@H]2N)OC[C@]1(C)O.CN[C@@H]1[C@@H](O)[C@@H](O[C@@H]2[C@@H](O)[C@H](O[C@H]3O[C@H]([C@@H](C)N)CC[C@H]3N)[C@@H](N)C[C@H]2N)OC[C@]1(C)O.CN[C@@H]1[C@@H](O)[C@@H](O[C@@H]2[C@@H](O)[C@H](O[C@H]3O[C@H]([C@@H](C)NC)CC[C@H]3N)[C@@H](N)C[C@H]2N)OC[C@]1(C)O [Gentamicine sulfate] | -0.58 | -1.17 | -1.14 | -0.98 | -0.535 | -0.682 |
| O=c1c2ccccc2[se]n1-c1ccccc1 [Ebselen] | -0.435 | -0.608 | -0.31 | -0.0059 | -0.372 | -0.243 |
| CC(=O)NC1CCSC1=O (racemic) [N-Acetyl-DL-homocysteine Thiolactone] | -0.475 | -0.898 | -0.462 | -0.0159 | -0.405 | -0.461 |
| C[C@@]12N[C@@H](Cc3ccccc31)c1ccccc12 [(-)-MK 801 hydrogen maleate] | -0.405 | 0.615 | -0.428 | -0.298 | -0.407 | -0.347 |
| CCC(=O)O[C@H]1CC[C@H]2[C@@H]3CCC4=CC(=O)CC[C@]4(C)[C@H]3CC[C@]12C [Testosterone propionate] | -0.618 | -0.712 | -0.907 | -0.813 | -0.502 | -0.546 |
| C[C@]12Cc3c[nH]nc3C[C@@H]1CC[C@@H]1[C@@H]2CC[C@@]2(C)[C@H]1CC[C@]2(C)O [Stanozolol] | 0.154 | 1.15 | 0.353 | -0.167 | 0.0473 | -0.12 |
| O=[N+]([O-])O[C@H]1CO[C@H]2[C@@H]1OC[C@H]2O[N+](=O)[O-] [Isosorbide dinitrate] | -0.547 | -1 | -0.426 | -0.655 | -0.496 | -0.471 |
| OC(c1ccccc1)(c1ccccc1)C1CCNCC1 [Azacyclonol] | -0.397 | -0.253 | -0.445 | -0.666 | -0.198 | 0.228 |
| CN1[C@@H]2CC[C@H]1C[C@@H](OC1c3ccccc3CCc3ccccc31)C2 [Deptropine citrate] | 3.21 | 1.46 | 1.8 | -0.333 | 2.68 | 1.23 |
| O=C1CC[C@@]2(O)[C@H]3Cc4ccc(O)c5c4[C@@]2(CCN3CC2CC2)[C@H]1O5 [Naltrexone hydrochloride dihydrate] | -0.577 | -0.427 | -0.831 | -1 | -0.48 | -0.466 |
| C[C@]12COC(=O)C[C@@H]1CC[C@@H]1[C@@H]2CC[C@@]2(C)[C@H]1CC[C@]2(C)O [Oxandrolone] | -0.386 | -0.00131 | -0.15 | -0.159 | -0.429 | -0.517 |
| C[N+](C)(C)CCCCCCCCCC[N+](C)(C)C [Decamethonium bromide] | -0.547 | -1.08 | 0.0371 | 0.872 | -0.372 | -0.446 |
| COP(=O)(OC)C(O)C(Cl)(Cl)Cl (configuration not stated) [Trichlorfon] | -0.479 | -0.711 | -1.16 | -1.48 | -0.56 | -0.592 |
| CCCC(C)C1(CC)C(=O)NC(=O)NC1=O (configuration not stated) [Pentobarbital] | -0.683 | -1.58 | -0.881 | -0.632 | -0.553 | -0.624 |
| S=C(NC1CCCCC1)N1CCC(c2cnc[nH]2)CC1 [Thioperamide maleate] | 2.17 | 2.24 | -0.0418 | 0.0454 | 0.0582 | 0.431 |
| CCNCC(O)c1cccc(O)c1 (configuration not stated) [Etilefrine hydrochloride] | -0.181 | -0.0522 | 0.485 | -0.0907 | -0.374 | -0.466 |
